Test results reported in the supplement of paper PMC7156485.
± gives the standard deviation of the averaged measurements.

Columns and labels:
Conditions in all cases: concentration: 10 µM; 24 h
[1] = test system: HCC1569; assay: cell number relative to DMSO (% of DMSO); higher = more cells (less growth inhibition / toxicity)
In short: (§1)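 After 24 h at 37 °C with compounds at 10 µM, in triplicate, HCC1569 and TDF cells were fixed with 3.7% formaldehyde. Immunostaining used a rabbit anti-H1.0 antibody and an AlexaFluor 647 secondary, with DAPI, and six fields per well were imaged at ×10. H1.0 nuclear intensity or cell number is presented as percent of the plate control, from the median of replicates, with HCC1569 values smoothed for positional effects.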

[2] = test system: TDF; assay: as above
In short: as §1

[3] = test system: HCC1569; assay: H1.0 immunofluorescence intensity relative to DMSO (% of DMSO); higher = stronger H1.0 induction, active = 140 or more
In short: as §1

[4] = test system: TDF; assay: H1.0 immunofluorescence intensity relative to DMSO (% of DMSO); higher = stronger H1.0 induction, active = 120 or more
In short: as §1
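Wherever H1.0 immunofluorescence intensity relative to DMSO is given: TDF is a line of transformed human dermal fibroblasts of mesenchymal origin.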
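Wherever cell number relative to DMSO is given: TDF denotes transformed human dermal fibroblasts of mesenchymal origin.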

Structure (SMILES): CCN(CC)CCCC(C)Nc1c2ccc(Cl)cc2nc2ccc(OC)cc12.Cl.Cl (stereo not drawn) [Quinacrine dihydrochloride]
- cell number [1]: 67.6
- cell number [2]: 4.99
- H1.0 immunofluorescence intensity [3]: 133 (inactive)

Structure (SMILES): CC(=O)C1(O)Cc2c(O)c3c(c(O)c2C(OC2CC(N)C(O)C(C)O2)C1)C(=O)c1ccccc1C3=O (stereo not drawn) [Idarubicin]
- cell number [1]: 49.1 ± 12
- cell number [2]: 5.14 ± 3
- H1.0 immunofluorescence intensity [3]: 584 (active)

Structure (SMILES): O=C1c2ccccc2-c2nc3nnnn3nc21 [PDK1/Akt/Flt Dual Pathway Inhibitor]
- cell number [1]: 41.8
- cell number [2]: 3.4
- H1.0 immunofluorescence intensity [3]: 56.9 (inactive)

Structure (SMILES): COS(=O)(=O)[O-].C[n+]1c2ccccc2nc2ccccc21 [5-methylphenazin-5-ium methyl sulfate]
- cell number [1]: 28.1
- cell number [2]: 4.9
- H1.0 immunofluorescence intensity [3]: 688 (active)

Structure (SMILES): CCOC(=O)N1CCC(=C2c3ccc(Cl)cc3CCc3cccnc32)CC1 [Loratadine]
- H1.0 immunofluorescence intensity [4]: 98.3 (inactive)
- H1.0 immunofluorescence intensity [3]: 103 (inactive)

Structure (SMILES): O=C(O)C1=CC(O)C(O)C(O)C1 (stereo not drawn) [Shikimic acid]
- H1.0 immunofluorescence intensity [4]: 97.5 (inactive)
- H1.0 immunofluorescence intensity [3]: 100 (inactive)

Structure (SMILES): Oc1cc2c(c(Cl)c1O)CCNCC2c1ccccc1 (stereo not drawn)
- cell number [1]: 99.5
- cell number [2]: 87.8
- H1.0 immunofluorescence intensity [4]: 85.5 (inactive)
- H1.0 immunofluorescence intensity [3]: 105 (inactive)

Structure (SMILES): CN(C)CCCN1c2ccccc2Sc2ccc(C(F)(F)F)cc21.Cl [Triflupromazine hydrochloride]
- H1.0 immunofluorescence intensity [4]: 110 (inactive)
- H1.0 immunofluorescence intensity [3]: 113 (inactive)

Structure (SMILES): S=C([S-])N1CCCC1.[NH4+] [Ammonium pyrrolidinedithiocarbamate]
- cell number [1]: 87.9
- cell number [2]: 1.9
- H1.0 immunofluorescence intensity [3]: 126 (inactive)

Structure (SMILES): Clc1ccc(N/N=C(\c2ccccc2)c2ccccn2)nc1
- cell number [1]: 73.1
- cell number [2]: 1.54
- H1.0 immunofluorescence intensity [3]: 111 (inactive)
